Test results taken from publication PMC4336329 (PLoS ONE, 2015).
Out of some 310,000 compounds screened, about 2,200 (0.71%) showed an effect of 50% or more. Effects have a minus sign here. For the sample, strong results were picked, then their nearest neighbours and some compounds at random.

Target: human ether-à-go-go-related gene (hERG) potassium channel (human, UniProt Q12809)
Experiment: primary screen, population patch clamp on CHO cells stably expressing hERG; higher = less effect of the substance
Procedure: Briefly, Chinese hamster ovary (CHO) cells stably expressing the hERG channel were dislodged from tissue culture flasks and dispensed into PPC plates. […] During the recording, background leak currents were estimated by a 100 ms step to -80 mV from an initial holding potential of -70 mV and subtracted from the subsequent current measurement. The campaign was conducted in two phases using slight differences in recording protocol. In the first phase, the initial voltage pulse used a 100 ms step to -30 mV from a holding potential of -70 mV, a 2 s conditioning step to +25 mV, and a 2 s test step to -30 mV. During the second phase of the screen, the potential during the conditioning step was raised to +45 mV. In both phases of the campaign, a secondary voltage pulse was applied using the same parameters as the second phase initial pulse. The initial and secondary pulses were applied in the absence of compound, and upon application of 1 μM and 10 μM test concentrations. Small molecule effects on hERG current density were quantified by […].

human ether-à-go-go-related gene (hERG) potassium channel, sequence (Q12809 whole entry, looked up): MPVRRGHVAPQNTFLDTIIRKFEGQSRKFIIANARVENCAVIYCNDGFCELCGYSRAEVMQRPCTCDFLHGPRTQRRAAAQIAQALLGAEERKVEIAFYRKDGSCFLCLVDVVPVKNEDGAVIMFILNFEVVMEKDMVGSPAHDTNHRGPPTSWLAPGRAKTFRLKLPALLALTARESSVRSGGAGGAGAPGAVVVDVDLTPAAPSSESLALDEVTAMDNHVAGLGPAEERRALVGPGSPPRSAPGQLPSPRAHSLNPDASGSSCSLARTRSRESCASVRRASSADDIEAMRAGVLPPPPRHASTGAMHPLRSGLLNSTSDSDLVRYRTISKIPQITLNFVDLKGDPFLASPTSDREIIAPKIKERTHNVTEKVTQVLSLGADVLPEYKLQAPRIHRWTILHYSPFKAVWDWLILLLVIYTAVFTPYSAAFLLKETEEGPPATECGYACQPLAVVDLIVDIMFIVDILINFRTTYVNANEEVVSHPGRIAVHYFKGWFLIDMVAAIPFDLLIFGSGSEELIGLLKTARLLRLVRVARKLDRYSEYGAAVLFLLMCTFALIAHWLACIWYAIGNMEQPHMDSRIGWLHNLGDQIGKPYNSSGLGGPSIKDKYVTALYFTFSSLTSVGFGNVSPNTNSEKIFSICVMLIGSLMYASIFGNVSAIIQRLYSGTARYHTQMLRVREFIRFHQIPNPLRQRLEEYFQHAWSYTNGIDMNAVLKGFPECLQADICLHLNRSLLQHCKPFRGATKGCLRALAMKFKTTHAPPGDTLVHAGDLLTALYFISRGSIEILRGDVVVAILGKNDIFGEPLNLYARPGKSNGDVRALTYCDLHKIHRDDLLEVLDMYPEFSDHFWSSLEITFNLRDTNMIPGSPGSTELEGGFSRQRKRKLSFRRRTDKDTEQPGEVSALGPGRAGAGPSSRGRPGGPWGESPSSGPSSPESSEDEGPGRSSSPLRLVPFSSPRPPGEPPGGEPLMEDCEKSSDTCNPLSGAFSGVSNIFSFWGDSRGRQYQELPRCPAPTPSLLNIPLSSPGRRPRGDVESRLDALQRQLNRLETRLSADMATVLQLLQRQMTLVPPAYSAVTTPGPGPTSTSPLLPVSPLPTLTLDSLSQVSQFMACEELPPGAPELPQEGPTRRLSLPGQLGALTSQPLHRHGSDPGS

Point of comparison: `C=CCn1c(SCC(=O)OCC)nc2cc(C(=O)NCc3ccco3)ccc2c1=O`, “hERG current change (%, negative = inhibition) at 1uM” value -9.92%. Against it:
- COc1ccc(OC)c(C2C(C#N)=C(N)Oc3c2c(C)nn3-c2cccc(Cl)c2)c1 (centres unmarked) — higher, 7.28%
- CCCCn1c(SCC(=O)Nc2cccc(C)n2)nnc1-c1ccco1 — lower, -78%
- COCCCn1c(SCC(=O)Nc2cccc(C)n2)nnc1-c1ccco1 — lower, -20.6%
- CCn1c(SCC(=O)Nc2cccc(C)n2)nnc1-c1ccco1 — higher, 0.773%
- COc1ncnc2c1oc1nc(CC(C)C)c3c(c12)CC(C)(C)OC3 — lower, -10.6%
- O=C(CSc1ccc(F)cc1)Nc1ccc(Br)cc1 — higher, 13.9%
- CCOC(=O)/C(C(C)=O)=C1\OC(=O)c2ccccc21 — higher, 8.9%
- COc1ccc(CCNC(=O)CSc2n[nH]c(N)n2)cc1OC — higher, 18.1%
- COc1ccc(CNC(=O)CSc2n[nH]c(N)n2)cc1 — higher, 14.9%
- COc1ccc(CNC(=O)CSc2n[nH]c(N)n2)cc1OC — lower, -73.4%
- O=C(O)C1Nc2ccc(C(F)(F)F)cc2C2OCCC12 (centres unmarked) — higher, 10.7%
- CCCCCn1c(SCC(=O)OCC)nc2cc(C(=O)NCc3ccco3)ccc2c1=O — higher, 12.8%
- CCOC(=O)CSc1nc2cc(C(=O)NCC3CCCO3)ccc2c(=O)n1Cc1ccco1 (centres unmarked) — lower, -18.2%
- O=C(NCc1ccco1)c1ccc2c(=O)n(Cc3ccco3)c(SCC(=O)N3CCCC3)nc2c1 — lower, -66.9%
- O=C(NCC1CCCO1)c1ccc2c(=O)n(Cc3ccco3)c(SCC(=O)N3CCCC3)nc2c1 (centres unmarked) — lower, -54%
- O=C(NCC1CCCO1)c1ccc2c(=O)n(CC3CCCO3)c(SCC(=O)N3CCCC3)nc2c1 (centres unmarked) — higher, 5.44%
- CCN(C(=O)CSc1nnnn1-c1ccccc1)c1c(N)n(Cc2ccccc2)c(=O)[nH]c1=O — higher, 15.9%
- CCOc1ccc2nc(NCCO)[nH]c2c1 — higher, 10.9%
- Cc1ccc(S(=O)(=O)NCCC(=O)NC2CCCC2)cc1 — higher, 1.28%
- CC(C)CN1CCC(=O)N([C@H](COc2ccccc2)Cc2ccccc2)CC1 — lower, -29.8%
- CCCN1CCC(=O)N([C@H](COc2ccccc2)CC(C)C)CC1 — lower, -48.1%
- O=C1CCN(CCCc2ccccc2)CCN1[C@H](CO)Cc1ccccc1 — lower, -12%
- CCCCCCCN1CCC(=O)N([C@H](CO)Cc2ccccc2)CC1 — lower, -77.2%
- CCCN1CCC(=O)N([C@H](COc2ccccc2)Cc2ccccc2)CC1 — lower, -52.4%
- COc1ccc(SC[C@H](CC(C)C)N2CCN(CCc3ccccc3)CCC2=O)cc1 — lower, -51.6%
- CC(C)C[C@@H](CSc1ccc(Br)cc1)N1CCN(CCc2ccccc2)CCC1=O — lower, -28.9%
- CCCN1CCC(=O)N([C@H](CSc2ccccc2)Cc2ccccc2)CC1 — lower, -48.9%
- CC(C)C[C@@H](COc1ccccc1)N1CCN(Cc2ccccc2)CCC1=O — higher, -4.6%
- CC(C)C[C@@H](COc1ccccc1)N1CCN(CCc2ccccc2)CCC1=O — lower, -61.7%
- CCCN1CCC(=O)N([C@H](CO)Cc2ccccc2)CC1 — higher, 6.98%
- COc1ccc(SC[C@H](Cc2ccccc2)N2CCN(CCc3ccccc3)CCC2=O)cc1 — lower, -43.2%
- O=C(Oc1coc(CSc2ncccn2)cc1=O)c1ccc(Br)o1 — higher, 11.6%
- Cc1cc(C)n(CCN(C)C(=O)C2CCC(=O)N(CCN3CCOCC3)C2)n1 (centres unmarked) — higher, 16.1%
- COc1ccc(C2CC(c3ccccc3)=NN2C(=O)c2ccc(Cl)c([N+](=O)[O-])c2)cc1 (centres unmarked) — higher, 9.38%
- CN(CC(=O)Nc1ccc(Cl)c(C(F)(F)F)c1)C(=O)c1cn2ccccc2n1 — higher, 5.27%
- O=C(N/N=C/c1cc(Br)c(O)c(Br)c1)c1cccnc1 — higher, 18.5%
- COc1ccccc1/C=C(/C(=O)OCC(=O)Nc1ccc(N(C)C)cc1)c1ccccc1 — higher, 9.09%
- COc1ccccc1C(=O)N/N=C/c1cnc2ccccc2n1 — higher, 6.27%
- O=C1CCN(Cc2ccccc2)CCN1[C@H](COc1ccccc1)Cc1ccccc1 — higher, -7.61%
- O=C1CCN(CCc2ccccc2)CCN1[C@H](COc1ccccc1)Cc1ccccc1 — lower, -60.4%
- CN1CCC(=O)N([C@H](COc2ccccc2)Cc2ccccc2)CC1 — higher, -8.2%
- CCOc1ccc(C(=O)COC(C)=O)cc1 — higher, 9.74%
- O=c1[nH]c(C2CCCN(S(=O)(=O)c3ccc(F)cc3)C2)nc2c1nnn2Cc1ccccc1 (centres unmarked) — higher, 7.82%
- OCCC1CN(CC#Cc2ccccc2)CCN1C1CCCC1 (centres unmarked) — higher, -7.79%
- OCCC1CN(Cc2cnc(-c3ccc(Cl)cc3)nc2)CCN1C1CCCC1 (centres unmarked) — lower, -62%
- CC(C)CCN1CCN(CC#Cc2ccccc2)CC1CCO (centres unmarked) — higher, 4.3%
- OCCC1CN(CC(c2ccccc2)c2ccccc2)CCN1C1CCCC1 (centres unmarked) — lower, -74.5%
- OCCC1CN(C/C(Cl)=C/c2ccccc2)CCN1C1CCCC1 (centres unmarked) — lower, -43.4%
- Cc1cccc(-c2ncc(CN3CCN(C4CCCC4)C(CCO)C3)cn2)c1 (centres unmarked) — lower, -15.1%
- OCCC1CN(Cc2cnc(-c3ccc(Cl)cc3)nc2)CCN1C1CCCCC1 (centres unmarked) — lower, -31.1%
- CC(C)CCN1CCN(CC(c2ccccc2)c2ccccc2)CC1CCO (centres unmarked) — lower, -81.9%
- CC(C)CCN1CCN(CCCc2ccccc2)CC1CCO (centres unmarked) — higher, -1.8%
- COc1ccc(S(=O)(=O)Nc2ccc(-c3ccc(N4CCCC4)nn3)cc2)cc1C — higher, 11.6%
- CC(Oc1ccc(Cl)cc1Cl)c1ccnc(N)n1 (centres unmarked) — higher, 16.2%
- Clc1ccccc1C1=Nn2c(nnc2-c2ccco2)SC1 — higher, 4.48%
